For some assays here: Potency and affinity values are given separately.
Key:
Set-up in all cases: scale not given: direction of the effect not stated beside the values
[1] = biological target: Protein translocase subunit SecA (Escherichia coli (strain K12)) (UniProt P10408); assay: Assay to Identify E. coli SecA ATPase Inhibitors; type: functional; conditions: 30 µM
[2] = biological target: T1, Ubiquitin-activating enzyme e1, putative (Leishmania donovani (strain BPK282A1)) (UniProt E9BSI1); assay: Leishmania donovani Ubiquitin Activating Enzyme (LdE1); type: functional; conditions: 30 µM
T1 sequence (whole entry): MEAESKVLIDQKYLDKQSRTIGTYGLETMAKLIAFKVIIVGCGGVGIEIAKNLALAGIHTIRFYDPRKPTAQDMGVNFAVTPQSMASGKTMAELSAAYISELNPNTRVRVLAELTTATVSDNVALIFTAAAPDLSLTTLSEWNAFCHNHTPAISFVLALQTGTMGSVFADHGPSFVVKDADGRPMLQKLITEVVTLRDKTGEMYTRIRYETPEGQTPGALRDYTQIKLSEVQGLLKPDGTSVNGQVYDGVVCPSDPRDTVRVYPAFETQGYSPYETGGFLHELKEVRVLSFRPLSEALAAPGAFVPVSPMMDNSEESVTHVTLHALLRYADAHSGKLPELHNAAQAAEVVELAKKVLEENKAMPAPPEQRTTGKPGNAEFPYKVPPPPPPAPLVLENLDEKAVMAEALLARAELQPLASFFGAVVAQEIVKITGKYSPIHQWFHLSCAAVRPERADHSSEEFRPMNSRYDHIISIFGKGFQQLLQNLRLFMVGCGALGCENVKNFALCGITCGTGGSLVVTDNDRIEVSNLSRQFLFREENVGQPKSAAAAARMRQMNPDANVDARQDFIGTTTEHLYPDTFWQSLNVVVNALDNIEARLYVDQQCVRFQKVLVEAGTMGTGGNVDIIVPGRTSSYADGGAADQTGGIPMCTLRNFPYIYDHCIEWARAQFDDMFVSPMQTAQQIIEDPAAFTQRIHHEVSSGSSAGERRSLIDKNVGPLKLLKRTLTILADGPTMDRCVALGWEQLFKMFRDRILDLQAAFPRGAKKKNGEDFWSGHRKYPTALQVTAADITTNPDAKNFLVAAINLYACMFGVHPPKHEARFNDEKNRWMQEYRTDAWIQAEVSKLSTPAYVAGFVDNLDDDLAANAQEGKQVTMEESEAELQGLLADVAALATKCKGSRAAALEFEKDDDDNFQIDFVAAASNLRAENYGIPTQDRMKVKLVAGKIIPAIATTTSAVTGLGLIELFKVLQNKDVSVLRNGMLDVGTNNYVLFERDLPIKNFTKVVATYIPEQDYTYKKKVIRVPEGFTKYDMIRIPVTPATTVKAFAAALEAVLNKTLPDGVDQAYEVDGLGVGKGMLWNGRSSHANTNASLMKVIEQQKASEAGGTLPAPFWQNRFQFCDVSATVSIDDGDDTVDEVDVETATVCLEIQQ

[3] = biological target: Sialic acid-binding Ig-like lectin 9 (Homo sapiens) (UniProt Q9Y336); assay: Hs-Siglec9 ALPHAscreen SOP 20170721; conditions: 10 µM
Trypanosoma cruzi = assay: Trypanosoma cruzi phosphomannomutase and mannose-1-phosphate guanylyltransferase assay; type: functional; conditions: 10 µM
[4] = biological target: T2, Arginase-2, mitochondrial (Homo sapiens) (UniProt P78540); assay: in vitro enzyme assay to detect the production of urea directly proportional to the activity of Arginase II; type: functional; conditions: 33.3 µM; note: in the data most compounds retested in dose-response had high values
T2 sequence (whole entry): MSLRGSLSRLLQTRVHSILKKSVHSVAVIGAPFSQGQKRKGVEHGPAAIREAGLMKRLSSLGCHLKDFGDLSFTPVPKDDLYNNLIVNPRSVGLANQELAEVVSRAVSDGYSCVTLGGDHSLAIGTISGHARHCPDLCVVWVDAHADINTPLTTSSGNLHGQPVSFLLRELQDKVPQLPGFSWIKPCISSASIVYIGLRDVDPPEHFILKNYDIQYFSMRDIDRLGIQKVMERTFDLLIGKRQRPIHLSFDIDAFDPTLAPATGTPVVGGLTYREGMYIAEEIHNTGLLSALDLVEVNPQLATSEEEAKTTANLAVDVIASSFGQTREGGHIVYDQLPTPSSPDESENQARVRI

[5] = biological target: T3, Proteasome subunit beta (Trypanosoma cruzi) (UniProt O96673); assay: Trypanosoma cruzi proteasome chymotrypsin-like activity (TcProtChymo) assay.; note: in the data most compounds retested in dose-response had high values; type: functional; conditions: 9.37 µM
T3 sequence (whole entry): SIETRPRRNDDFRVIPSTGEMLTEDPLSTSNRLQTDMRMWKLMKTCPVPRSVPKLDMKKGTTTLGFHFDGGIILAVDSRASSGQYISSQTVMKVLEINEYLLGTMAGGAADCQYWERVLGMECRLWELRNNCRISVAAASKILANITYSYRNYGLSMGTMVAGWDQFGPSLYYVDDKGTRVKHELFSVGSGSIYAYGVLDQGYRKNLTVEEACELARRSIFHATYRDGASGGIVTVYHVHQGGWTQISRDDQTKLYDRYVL

Homo sapiens = species: Homo sapiens; assay: To identify inhibition of the IFN signalling (Jak-Stat) pathway via expression of an eGFP reporter gene under the control of an IFN-stimulated response element (ISRE) containing MxA promoter.; type: functional; conditions: 30 µM
[6] = biological target: T4, Tyrosyl-tRNA synthetase, putative (Trypanosoma cruzi (strain CL Brener)) (UniProt Q4DSP6); assay: Trypanosoma cruzi tyrosyl tRNA synthetase (TcYRS) _High Tyrosine SOP; type: functional; conditions: 30 µM; note: in the data most compounds retested in dose-response had high values
T4 sequence (whole entry): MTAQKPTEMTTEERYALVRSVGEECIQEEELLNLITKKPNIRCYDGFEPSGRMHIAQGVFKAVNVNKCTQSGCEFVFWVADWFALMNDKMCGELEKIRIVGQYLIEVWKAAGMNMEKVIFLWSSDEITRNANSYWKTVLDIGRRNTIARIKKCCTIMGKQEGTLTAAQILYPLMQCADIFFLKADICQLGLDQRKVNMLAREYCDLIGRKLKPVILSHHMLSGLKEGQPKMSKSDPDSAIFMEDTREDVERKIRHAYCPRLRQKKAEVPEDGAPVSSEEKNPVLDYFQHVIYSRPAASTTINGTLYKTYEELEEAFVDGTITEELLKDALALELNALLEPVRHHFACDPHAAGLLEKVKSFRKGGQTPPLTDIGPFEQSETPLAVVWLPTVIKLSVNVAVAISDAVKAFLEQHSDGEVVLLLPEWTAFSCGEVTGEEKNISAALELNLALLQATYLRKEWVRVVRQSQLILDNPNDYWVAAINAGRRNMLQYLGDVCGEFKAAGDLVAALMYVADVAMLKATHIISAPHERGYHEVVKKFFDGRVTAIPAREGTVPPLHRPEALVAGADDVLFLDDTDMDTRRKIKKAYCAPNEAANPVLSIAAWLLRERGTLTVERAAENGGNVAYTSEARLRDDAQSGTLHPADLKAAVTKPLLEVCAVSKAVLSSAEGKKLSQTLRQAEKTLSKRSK

[7] = biological target: T4, Tyrosyl-tRNA synthetase, putative (Trypanosoma cruzi (strain CL Brener)); assay: Trypanosoma cruzi tyrosyl tRNA synthetase (TcYRS) SOP; type: functional; conditions: 30 µM
[8] = biological target: Chromo domain-containing protein 1 (Saccharomyces cerevisiae (strain ATCC 204508 / S288c) (Baker's yeast)) (UniProt P32657); assay: ScCHD-1 Enzyme Inhibition Assay; type: functional; conditions: 30 µM; note: in the data most compounds retested in dose-response had high values
Chromo domain-containing protein 1 (Saccharomyces cerevisiae (strain ATCC 204508 / S288c) (Baker's yeast)), sequence (P32657 whole entry, the tested form may be a part): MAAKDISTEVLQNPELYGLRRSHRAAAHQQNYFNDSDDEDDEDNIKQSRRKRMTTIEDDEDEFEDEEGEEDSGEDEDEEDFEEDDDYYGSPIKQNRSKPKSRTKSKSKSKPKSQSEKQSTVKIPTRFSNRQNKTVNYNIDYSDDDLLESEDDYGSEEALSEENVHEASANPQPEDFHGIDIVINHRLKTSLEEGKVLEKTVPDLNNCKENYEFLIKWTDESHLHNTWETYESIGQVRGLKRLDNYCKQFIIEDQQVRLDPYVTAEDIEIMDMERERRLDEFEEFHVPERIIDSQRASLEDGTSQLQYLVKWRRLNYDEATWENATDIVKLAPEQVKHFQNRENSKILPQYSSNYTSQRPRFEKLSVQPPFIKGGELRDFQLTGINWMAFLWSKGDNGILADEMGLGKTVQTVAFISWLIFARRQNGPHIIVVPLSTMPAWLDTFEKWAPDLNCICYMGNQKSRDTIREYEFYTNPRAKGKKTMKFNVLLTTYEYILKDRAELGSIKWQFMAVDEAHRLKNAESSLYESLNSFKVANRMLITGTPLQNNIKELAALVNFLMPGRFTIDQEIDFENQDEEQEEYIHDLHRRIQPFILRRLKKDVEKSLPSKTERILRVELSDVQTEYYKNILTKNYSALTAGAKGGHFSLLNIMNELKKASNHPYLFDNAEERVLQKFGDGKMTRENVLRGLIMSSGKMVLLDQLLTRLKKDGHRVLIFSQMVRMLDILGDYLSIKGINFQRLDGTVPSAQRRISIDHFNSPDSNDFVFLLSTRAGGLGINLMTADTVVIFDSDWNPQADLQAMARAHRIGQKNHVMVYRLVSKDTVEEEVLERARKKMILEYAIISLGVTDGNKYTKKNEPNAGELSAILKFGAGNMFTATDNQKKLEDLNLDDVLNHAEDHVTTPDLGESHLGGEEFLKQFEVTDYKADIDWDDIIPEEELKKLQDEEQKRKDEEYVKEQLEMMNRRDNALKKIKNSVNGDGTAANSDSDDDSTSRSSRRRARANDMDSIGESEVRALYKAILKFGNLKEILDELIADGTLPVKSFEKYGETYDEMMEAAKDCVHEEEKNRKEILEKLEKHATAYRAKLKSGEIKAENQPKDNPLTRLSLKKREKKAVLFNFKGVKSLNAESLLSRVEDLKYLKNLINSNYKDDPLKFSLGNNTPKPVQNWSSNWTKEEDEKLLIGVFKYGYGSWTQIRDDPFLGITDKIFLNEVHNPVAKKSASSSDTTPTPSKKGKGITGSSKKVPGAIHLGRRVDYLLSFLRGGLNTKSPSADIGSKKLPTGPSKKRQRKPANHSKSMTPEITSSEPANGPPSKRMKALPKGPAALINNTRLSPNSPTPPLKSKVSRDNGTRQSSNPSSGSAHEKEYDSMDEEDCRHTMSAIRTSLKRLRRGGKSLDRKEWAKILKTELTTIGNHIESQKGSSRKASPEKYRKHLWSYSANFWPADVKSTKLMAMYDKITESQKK

Sialic acid-binding Ig-like lectin 9 (Homo sapiens), sequence (Q9Y336 whole entry): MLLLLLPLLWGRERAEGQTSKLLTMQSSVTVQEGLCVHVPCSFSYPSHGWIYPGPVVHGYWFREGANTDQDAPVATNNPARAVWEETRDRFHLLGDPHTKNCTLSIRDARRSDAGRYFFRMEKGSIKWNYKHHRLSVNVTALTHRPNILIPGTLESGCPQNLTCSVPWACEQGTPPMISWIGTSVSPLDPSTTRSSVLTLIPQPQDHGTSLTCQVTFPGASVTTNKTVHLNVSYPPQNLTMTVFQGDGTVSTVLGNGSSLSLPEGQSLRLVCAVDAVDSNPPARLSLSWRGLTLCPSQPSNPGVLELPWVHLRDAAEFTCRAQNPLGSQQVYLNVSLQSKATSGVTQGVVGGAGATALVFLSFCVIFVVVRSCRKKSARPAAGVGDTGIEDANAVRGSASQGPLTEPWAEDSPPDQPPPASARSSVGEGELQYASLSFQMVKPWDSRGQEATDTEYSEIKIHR
Protein translocase subunit SecA (Escherichia coli (strain K12)), sequence (P10408 whole entry): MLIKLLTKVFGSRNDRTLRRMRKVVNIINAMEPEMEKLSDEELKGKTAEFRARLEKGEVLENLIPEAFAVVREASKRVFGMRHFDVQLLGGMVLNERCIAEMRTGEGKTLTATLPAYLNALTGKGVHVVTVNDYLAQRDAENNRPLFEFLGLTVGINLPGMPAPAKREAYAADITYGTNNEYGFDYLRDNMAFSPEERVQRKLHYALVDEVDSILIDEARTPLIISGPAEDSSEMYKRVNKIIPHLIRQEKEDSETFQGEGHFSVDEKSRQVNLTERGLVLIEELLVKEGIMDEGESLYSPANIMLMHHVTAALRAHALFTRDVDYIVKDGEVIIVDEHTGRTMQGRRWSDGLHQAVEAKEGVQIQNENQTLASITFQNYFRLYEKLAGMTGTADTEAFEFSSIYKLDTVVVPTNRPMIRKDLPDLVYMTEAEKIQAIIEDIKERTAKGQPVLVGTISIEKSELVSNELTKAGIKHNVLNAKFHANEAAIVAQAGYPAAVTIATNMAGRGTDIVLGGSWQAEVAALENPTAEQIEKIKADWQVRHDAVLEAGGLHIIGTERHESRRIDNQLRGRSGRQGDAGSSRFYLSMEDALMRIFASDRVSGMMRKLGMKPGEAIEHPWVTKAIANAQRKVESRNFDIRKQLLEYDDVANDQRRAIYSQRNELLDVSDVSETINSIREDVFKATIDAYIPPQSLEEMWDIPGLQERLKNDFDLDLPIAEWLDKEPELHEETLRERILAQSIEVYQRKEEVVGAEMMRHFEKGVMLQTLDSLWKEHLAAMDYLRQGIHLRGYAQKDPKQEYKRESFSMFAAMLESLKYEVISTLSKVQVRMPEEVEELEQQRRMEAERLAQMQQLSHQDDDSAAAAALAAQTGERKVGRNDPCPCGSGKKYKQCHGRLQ

Compound | Percent Effect [1] [%] | Percent Effect [2] [%] | Percent Effect [3] [%] | Percent Effect (Trypanosoma cruzi) [%] | Percent Effect [4] [%] | Percent Effect [5] [%] | Percent Effect (Homo sapiens) [%] | Percent Effect [6] [%] | Percent Effect [7] [%] | Percent Effect [8] [%]
CC(C)c1nn(C)c(N2CCOCC2)c1CNCC(=O)N(C)C | -2.05 | 12.8 | -8.89 | 1.22 | 3.69 | 10.5 | -5.7 | 7.18 | 22.9 | -5.02
O=C(c1cc2cc(F)ccc2[nH]1)N1CCC(Nc2cccnn2)CC1 | -5.68 | 7.79 | -3.05 | -8.21 | -12.9 | 10.7 | 14 | 0.98 | -2.35 | -5.32
CCOc1ncccc1NC(=O)NC1CCN(S(C)(=O)=O)CC1 | -4.68 | 2.6 | -7.28 | -6.34 | -6.76 | 8.25 | 25.1 | 0.98 | 4.71 | -11.6
OC(CNCCn1cccn1)c1ccc(F)c(F)c1 (stereo not given) | 1.48 | 16 | -2.24 | 2.81 | 1.33 | 19.8 | 18.7 | 4.74 | 12.8 | -8.38
O=C(CCc1cc2n(n1)CCN(Cc1ncc[nH]1)C2)N1CCCC1 | -3.73 | 18.9 | 0.852 | 1.07 | 13.6 | 14.4 | 15.1 | 4.79 | 19.5 | -1.96
CC(NC(=O)N1CCC(OCc2ccccc2)CC1)c1nncn1C (stereo not given) | -3.83 | 5.33 | -0.332 | 7.63 | 1.33 | 14.8 | 15.6 | 2.63 | 12.8 | -8.27
O=C(Nc1nnc(C2CC2)s1)NC1CCN(Cc2ccccc2)C1 (stereo not given) | -5.17 | 12.8 | -8.9 | -2.35 | 0.82 | 4.01 | 43.6 | 0.478 | 10.8 | -0.956
CCN(C)c1ncnc2c1CCN(Cc1ccc(OC)cc1)CC2 | -4.72 | 6.49 | -9.08 | -2.04 | 2.43 | 13.5 | 25.4 | 0.526 | 7.69 | -4.67
Cc1ccccc1-c1noc(CN2CCn3c(nnc3C3CC3)C2)n1 | -6.21 | -25.6 | -13.3 | -3.1 | -0.41 | 5.21 | 15.8 | 0.478 | 1.21 | -7.86
Cc1ccccc1-c1cc(C(=O)NCCN2CCCS2(=O)=O)[nH]n1 | -1.9 | 12.8 | -10.8 | 9.3 | -2.05 | 5.72 | 4.69 | 5.26 | 20.5 | -1.78
CCOC(=O)N1CCN(C(=O)c2ccc3ccn(C)c3c2)CC1 | -3.31 | 0 | 29 | 7.47 | -8.74 | 11.6 | 9.78 | 4.79 | 7.32 | 5.11
CC(Nc1cccc(CN2CCOC2=O)c1)C(=O)Nc1ccccc1F (stereo not given) | -0.263 | 7.69 | 0.909 | -1.41 | 4.51 | 3.5 | 29.9 | 2.39 | 8.43 | -5.9
Cc1nnc2n1CCN(C(C(=O)NC1CC1)c1ccccc1)C2 (stereo not given) | -3.46 | 2.56 | 6.36 | 3.47 | 3.69 | 5.72 | 8.81 | 3.35 | 13.2 | -2.99
Cc1ccc(NC2CCN(C(=O)c3cnc(C)s3)CC2)nn1 | -3.62 | 10.7 | -0.486 | -3.01 | 0.887 | -0.594 | 15.9 | 5.79 | 12.8 | -6.74
CCc1nc(C)c(C(=O)NCCN2CCN(C(C)=O)CC2)s1 | -2.42 | 10.4 | 4.38 | -0.373 | 1.43 | -0.702 | 15.7 | 7.84 | 21.2 | -6.18
CC(C)NC(=O)C1CN(C(=O)Nc2ccccc2)CC12CCOCC2 (stereo not given) | -8.24 | 3.9 | -2.62 | -3.02 | 1.22 | 22.9 | 14.5 | 6.84 | 2.56 | -3.13
COc1ccc(CNCC2CCN(CC(C)O)CC2)c2ccccc12 (stereo not given) | -1.39 | -10.3 | 5.63 | 5.73 | 6.97 | 0.939 | 31.9 | 4.31 | 18.1 | -4.71
CN(C)CCN1CCCC12CCN(C(=O)c1cnccn1)CC2 | -2.79 | 11.7 | 2.72 | 2.81 | 4.57 | 3.69 | 0.368 | 7.73 | 15 | -6.82
c1ccc(C(OCCNC2CCc3ncnn3C2)c2ccccc2)cc1 (stereo not given) | -5.97 | 10.4 | 5.43 | 5.41 | -4.3 | 0.526 | -3.8 | 0.98 | 18.8 | -13.3
CCn1ccnc1CN1CCC(CCC(=O)Nc2ccccc2Cl)CC1 | -1.09 | 5.41 | 7.23 | 6.89 | 12.2 | -1.37 | 10.8 | 1.6 | 7.32 | 83.4
CC(C)N1CCO[C@H]2CN(C(=O)c3ccc(N(C)C)cc3)C[C@H]21 | -3.12 | 1.3 | -9.38 | -6.13 | 3.64 | 15.6 | 4.68 | 8.95 | 12.8 | -3.55
CCOc1cc(CNC(=O)N2CCC(Cc3cnn(C)c3)C2)ccn1 (stereo not given) | -2.64 | -2.56 | 1.57 | 9.11 | 0.82 | 2.13 | 4.43 | 3.35 | 6.02 | -0.605
CCC(=O)N(C)CC(=O)Nc1ccc(Br)cn1 | -6.29 | 2.67 | 0.577 | -4.22 | 1.77 | 6.87 | 8.04 | -0.526 | 2.56 | -5.17

— ChEMBL document CHEMBL3988442, “University of Dundee, Small-Polar-MMV Screening Library” (2021)
